Only a selection was taken, and hits are over-represented in it overall.
Tgondii IFNg: blocks Toxoplasma gondii growth in the presence of IFN-gamma; Toxoplasma gondii growth in IFN-gamma-treated host cells; active compounds read low; activity change, negative = inhibition, % (no concentration beside the values); 69,000 compounds, 3.8% hits; in the data active = activity change below about -70%, passing the limit was not always enough;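 note: host cells are HeLa cells infected with Toxoplasma gondii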
* = called active by the depositor; i = inactive; ! = a repeat was not active.

SMILES | Tgondii IFNg
CNC(=O)c1cc2c(nc1NCC1CC1)CCN(Cc1cnn(C)c1)CC2 | -9
CC(C)(N)C(=O)N1CCCC(c2cc(Nc3cccc(F)c3)nc(-c3cccnc3)n2)C1 (stereo not given) | -82*
FC(F)(F)Oc1ccc(OCc2n[nH]c(=S)o2)cc1 | -35
O=c1c(-c2ccc(O)cc2)coc2cc(O)cc(O)c12 | 80
COc1ccc(OCC(=O)N2CCC3(CC2)CC(C(=O)O)c2ccccc2O3)cc1 (stereo not given) | -19
COc1ccc([C@H]2CC=CC[C@@H](C)Oc3ccccc3C(=O)N(C)[C@H](Cc3ccccc3)C(=O)N2)c(OC)c1 (mixture of isomers) | -79*
CCN(CC)CCn1c(=O)c(Cc2ccc(OC)cc2)nc2ccccc21 | -2
COc1ccccc1-c1nc(Cn2ccn3nc(-c4ccc(Cl)cc4)cc3c2=O)c(C)o1 | 68
COc1cc(-c2cccc(NC(C)=O)c2)cc(OC)c1OC | 11
Cc1[nH]c2ccccc2c1CCNC(=O)c1cccs1 | 29
CCNC(=O)c1cccc(-c2cc(N)nc3[nH]ccc23)c1 | 22
Cc1cc(C)n(-c2nc(-c3ccccc3)cc(-c3ccccc3)n2)n1 | -23
CC(C)N1CC2(CCN(Cc3cccnc3)CC2)CC1COCC1CC1 (stereo not given) | -4
CCN1c2cc(C)ccc2-n2cccc2C12CCN(C(=O)NCc1ccc(F)cc1)CC2 | -114*
O=S(=O)(Cc1ccccc1)N1CCC2(CCN(Cc3ccc(Cl)cc3)C2)C1 (stereo not given) | -5
COc1ccc2cc(C(=O)NCC3(O)CCCNCC3)n(C)c2c1 (stereo not given) | -2
O=C1Cc2cc(CCN3CCN(c4nsc5ccccc45)CC3)c(Cl)cc2N1 | -81*
Cc1ccc(NC(=O)C2CCCCC2C(=O)O)cc1Cl (stereo not given) | -4
O=C1CC2(CCN(C(=O)C3CCOCC3)CC2)CN1Cc1cccnc1 | 3
Cc1cccc(C(=O)Nc2ccc(-c3nc(Cn4cc(C)cn4)c(C)o3)cc2)c1 | -87*
CCCOC(=O)N1CCn2nc(-c3nc4ccccc4n3C)cc2C1 | 144
Cc1nc(-c2ccc(Cl)cc2)sc1CCNC(=O)C(=O)Nc1ccc2c(c1)OCO2 | -90*
O=C(Nc1ccc(F)cc1)N1C[C@@H]2[C@H](c3ccccc31)[C@H](CO)N2Cc1ccccc1Cl | 37
CC1CNC(=O)CCN1C(=O)c1cc(-n2cccn2)ccc1Cl (stereo not given) | -2
Cc1oc(-c2ccc(NC(=O)Cc3cccc(F)c3)cc2)nc1Cn1cccn1 | -87*
SMILES | Tgondii IFNg
Cc1ccc2[nH]c(C(=O)NCc3ccccn3)c(NC(=O)c3ccc(Cl)cc3)c2c1 | 12
CC(Cc1cnccn1)NC(=O)c1cn(C/C=C/c2ccccc2)nn1 (stereo not given) | 4
COc1ccc(NC(=O)c2nnn(Cc3nc(-c4ccc(OC(C)C)cc4)oc3C)c2C)c(OC)c1 | -38
O=C(O)CC1CC(c2ccccc2)=NO1 (stereo not given) | 7
Cc1nc(SCC(=O)NC(C)c2cccnc2)oc1C (stereo not given) | 1
C[C@H]1CN([C@@H](C)CO)S(=O)(=O)c2ccc(Br)cc2O[C@H]1CN(C)C(=O)Nc1ccccc1F | 97
COc1ccc(-c2nc(CSc3nc4ccccc4c(=O)[nH]3)c(C)o2)cc1 | -46
CN(C)CC1CN(CC2CC2)Cc2nccn2C1 (stereo not given) | -5
Cc1cc(C(=O)Nc2ccc(-c3nc(Cn4cccn4)c(C)o3)cc2)no1 | -93*
Fc1ccc(C2CCNCC2COc2ccc3c(c2)OCO3)cc1 (stereo not given) | -75*
CC(=O)NCCC1CCCCN1C(=O)Nc1ccc(Oc2ccccc2)cc1 (stereo not given) | -2
Cc1nccn1CC1CCCN(Cc2nc3ccccc3n2C)C1 (stereo not given) | 9
O=C(NCCS(=O)(=O)c1ccc(F)cc1)C1OCCc2ccccc21 (stereo not given) | 10
O=C(O)CN1CC2(CCC(C(=O)Nc3cccc(F)c3)O2)C1 (stereo not given) | 0
COc1ccc(Br)cc1-c1nc(Cn2c(=O)c3c(C)cc(C)nc3n(C)c2=O)c(C)o1 | 6
CC(NC(=O)c1ccncc1)c1nc(-c2cccnc2)n[nH]1 (stereo not given) | 25
OCCn1c(-c2cccc3cccnc23)nc2ccccc21 | 4
Cc1ccc(NC(=O)C(=O)NCCc2csc(-c3cccc(F)c3)n2)c(C)c1 | -10
Cc1ccsc1/C=N\NC(=O)c1ccc2c(c1)OCO2 | 243
CSc1ccc(C2c3[nH]c4ccccc4c3CCN2C(=O)CCc2cccs2)cc1 (stereo not given) | -85*
Cc1cc2oc(C(=O)Nc3cccc(-c4csnn4)c3)cc(=O)c2cc1C | -45
OC1(c2ccccc2)CCN(Cc2nc(-c3cccnc3Cl)no2)C2CCCCC21 (stereo not given) | 55
CC[C@@]1(O)C(=O)OCc2c1cc1n(c2=O)Cc2cc3c(CN(C)C)c(O)ccc3nc2-1 | -78*
Cc1cccc(CN2CCOCC3(CCN(c4ccccn4)C3)C2)n1 (stereo not given) | -43
CC(C)N1CCC(c2nc3ccc(-c4ccnn4C)cn3n2)CC1 | -3
SMILES | Tgondii IFNg
COc1ccc(Nc2nc(-c3nnc(-c4cccc(C)c4)o3)nc3ccccc23)cc1 | i
COc1ccc(-n2cccn2)c(CN(C)C(C)C(=O)N(C)C)c1 (stereo not given) | 9
O=C(Nc1ccccc1)N1CCC2(CN(Cc3ccc(C(F)(F)F)cc3)C2)C1 | -24
CC(C)CN1CC[C@H]2[C@@H]1CCN2S(=O)(=O)c1cccs1 | -4
C[C@H](NC(=O)C[C@H]1CC[C@H]2[C@@H](COc3ccc(NS(=O)(=O)c4ccc(Cl)cc4)cc3C(=O)N2C)O1)c1ccccc1 | -37
O=C(Nc1nc2ccccc2s1)c1c(O)c2c([nH]c1=O)CCCC2 | 106
CCc1c(C)sc2nc(C(C)C)n3c(=O)n(CC(=O)NC(C)C)nc3c12 | 38
O=S(=O)(c1ccccc1)N1CCC2(CN(Cc3ccc(C(F)(F)F)cc3)C2)C1 | 6
Clc1ccc(-c2nc(C34CC5CC(CC(C5)C3)C4)cs2)cc1 | 68
C[C@H]1CN([C@@H](C)CO)S(=O)(=O)c2ccc(C#CC(C)(C)O)cc2O[C@@H]1CN(C)Cc1ccc(F)cc1 | -2
CN1CC(=O)N(c2ccsc2)CC12CCN(CC(=O)O)C2 (stereo not given) | 3
COCCN1C(=O)CCC12CCN(C(=O)CC1CC1)CC2 | 453
N#C/C(=C/c1ccc(O)c(O)c1)C(=O)NCCCc1ccccc1 | 3
O=C1CN(/N=C/c2ccc(-c3ccc([N+](=O)[O-])cc3)o2)C(=O)N1 | -76*
Cc1ccc(S(=O)(=O)N2CCC3(CC2)CN(c2ccccc2)C3=O)cc1 | 86
c1csc(-c2cnc(N3CCCC3)nc2-c2nccs2)c1 | -8
O=C(c1ccccc1C1CCNC1)N1CCc2[nH]nc(C3CCC3)c2C1 (stereo not given) | -4
Cc1cc(C(=O)N2CC[C@@H]3Oc4ccccc4S(=O)(=O)N(CCN(C)C)[C@@H]3CC2)n[nH]1 | -22
CCN1c2cc(C)ccc2-n2cccc2C12CCN(S(=O)(=O)c1ccccc1Cl)CC2 | -78*
S=C(NCc1csc2ccccc12)c1ccccc1 | -78*
COc1ccc(-c2cnc3n2CCNC32CCN(C3CCCC3)CC2)cc1 | -12
Cc1nc2ccc(NC(=O)NC(=O)c3ccccc3Cl)cc2o1 | -20
Cc1ccccc1C(=O)NC(NCc1cccnc1)(C(F)(F)F)C(F)(F)F | 42
Cl/C(=C\n1cncn1)c1ccc(Cl)cc1Cl | -59

Screens from PubChem BioAssay.
